Holding throughout (test): NCI-60 one-dose screen, 48 h (100 = growth as untreated, 0 = no growth, -100 = all killed)
One experiment deals with EKVX NSCLC. The note with it: 10 µM.
For another experiment, the system named is SN12C renal. The note with it: 10 µM.
Another experiment relates to UO-31 renal. Particulars: 10 µM.
In a further experiment the test system is TK-10 renal. The note with it: 10 µM unless noted.
A further experiment deals with ACHN renal. The note with it: 10 µM.
A further experiment concerns CAKI-1 renal. Particulars: 10 µM.
A further experiment relates to CCRF-CEM leukemia. Particulars: 10 µM.
For the next experiment, the system named is MOLT-4 leukemia. The note with it: 10 µM.
The test system of a further experiment is SR leukemia. Particulars: 10 µM.
The test system of a further experiment is OVCAR-8 ovarian. Particulars: 10 µM.
A further experiment relates to OVCAR-5 ovarian. Particulars: 10 µM.
In the next experiment the test system is OVCAR-4 ovarian. Particulars: 10 µM.
The next experiment deals with SK-OV-3 ovarian. Particulars: 10 µM.
Another experiment concerns IGROV1 ovarian. The note with it: 10 µM.
The test system of another experiment is OVCAR-3 ovarian. Particulars: 10 µM.
Another experiment deals with HS 578T breast. The note with it: 10 µM.
The test system of the next experiment is NCI/ADR-RES ovarian. The note with it: 10 µM.
Another experiment has as its system A498 renal. Particulars: 10 µM.
Another experiment deals with RPMI-8226 leukemia. Particulars: 10 µM.

The structures appear in SMILES notation. The panel holds about 83,000 compounds, 20% with a hit somewhere; the sample as a whole holds those more often.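 Values shown are percent growth following 48 h exposure of cells in 96-well plates to a single concentration of compound; below 10 was considered active.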 A number with no mark means an inactive call. The source made the active and inactive calls.

Turning to `CN(C)C(C)(C)CC(C)(C)C`, the growth is 95.8% in the experiment on EKVX NSCLC; 98.3% in the experiment on SN12C renal; 76.7% with UO-31 renal; 143% in the experiment with TK-10 renal; 100% with ACHN renal; 101% in the experiment with CAKI-1 renal. Besides, the growth with CCRF-CEM leukemia was 89.8%; with MOLT-4 leukemia, 95.1%; in the experiment on SR leukemia it was 93.5%; in the experiment with OVCAR-8 ovarian, 109%; in the experiment on OVCAR-5 ovarian, 102%; in the experiment with OVCAR-4 ovarian it was 108%. The growth is 109% with SK-OV-3 ovarian; 106% with IGROV1 ovarian; 100% in the experiment on OVCAR-3 ovarian; 104% in the experiment with HS 578T breast; 103% in the experiment with NCI/ADR-RES ovarian.

Regarding `O=C(NCO)c1ccccc1`, the growth was 108% in the experiment with EKVX NSCLC; 105% in the experiment with SN12C renal; 78.9% in the experiment on UO-31 renal; 144% in the experiment on TK-10 renal; 97.4% with ACHN renal; 98.5% in the experiment on CAKI-1 renal. The growth in the experiment on A498 renal is 106%; with MOLT-4 leukemia it was 95.4%; with SR leukemia, 98.3%; with OVCAR-8 ovarian, 108%; in the experiment on OVCAR-5 ovarian, 104%; in the experiment on SK-OV-3 ovarian it was 104%. Also, the growth in the experiment with IGROV1 ovarian was 97.2%; in the experiment on OVCAR-3 ovarian it was 104%; with HS 578T breast it was 111%; in the experiment on NCI/ADR-RES ovarian it was 109%.

For the compound `CC1Cc2ccccc2O1` (centres undefined), the growth with EKVX NSCLC is 122%; in the experiment with SN12C renal, 106%; in the experiment on UO-31 renal, 90.6%; in the experiment with TK-10 renal, 129%; in the experiment on ACHN renal, 101%; in the experiment on CAKI-1 renal, 102%. The growth in the experiment with A498 renal is 115%; in the experiment on CCRF-CEM leukemia it was 112%; in the experiment with MOLT-4 leukemia, 105%; with SR leukemia it was 100%; in the experiment on RPMI-8226 leukemia it was 109%; in the experiment with OVCAR-8 ovarian, 112%. In addition, the growth in the experiment with OVCAR-5 ovarian is 110%; in the experiment on OVCAR-4 ovarian it was 119%; with SK-OV-3 ovarian it was 112%; in the experiment on IGROV1 ovarian it was 111%; in the experiment with OVCAR-3 ovarian, 118%; in the experiment with HS 578T breast, 111%. Besides, the growth in the experiment with NCI/ADR-RES ovarian was 110%.

Regarding `CC1(c2ccccc2)NC(=O)NC1=O` (centres undefined), the growth with EKVX NSCLC is 120%; in the experiment on SN12C renal it was 96.9%; in the experiment with UO-31 renal, 82.5%; in the experiment with TK-10 renal, 98.8%; in the experiment on ACHN renal it was 107%; with CAKI-1 renal, 104%. In addition, the growth was 123% in the experiment with A498 renal; 102% with CCRF-CEM leukemia; 101% with MOLT-4 leukemia; 102% in the experiment on SR leukemia; 105% in the experiment on RPMI-8226 leukemia; 103% with OVCAR-8 ovarian. Besides, the growth in the experiment on OVCAR-5 ovarian is 109%; with OVCAR-4 ovarian, 115%; in the experiment with SK-OV-3 ovarian, 107%; in the experiment with IGROV1 ovarian, 105%; with OVCAR-3 ovarian it was 121%; with NCI/ADR-RES ovarian, 114%.

Turning to `CC(=O)c1ccc(C)c(N)c1`, the growth in the experiment on EKVX NSCLC is 91.8%; in the experiment with SN12C renal, 96%; with UO-31 renal it was 81.4%; in the experiment with TK-10 renal, 98.5%; in the experiment on ACHN renal, 101%; in the experiment on CAKI-1 renal, 92.9%. Also, the growth in the experiment with A498 renal is 95.4%; with CCRF-CEM leukemia, 94.3%; with MOLT-4 leukemia, 103%; in the experiment on SR leukemia, 106%; in the experiment with RPMI-8226 leukemia, 101%; with OVCAR-8 ovarian it was 96.4%. Moreover, the growth in the experiment with OVCAR-5 ovarian is 102%; in the experiment on OVCAR-4 ovarian, 111%; in the experiment on SK-OV-3 ovarian it was 98.6%; with IGROV1 ovarian, 95.8%; with OVCAR-3 ovarian, 108%; in the experiment on HS 578T breast, 96.9%. Moreover, the growth in the experiment with NCI/ADR-RES ovarian is 91.2%.

Regarding `O=C(O)c1ccc(S(=O)(=O)O)cc1`, the growth was 104% with EKVX NSCLC; 95.2% in the experiment on SN12C renal; 64.4% in the experiment on UO-31 renal; 116% with TK-10 renal; 99.5% in the experiment with ACHN renal; 79% with CAKI-1 renal. In addition, the growth with A498 renal is 122%; in the experiment on CCRF-CEM leukemia, 106%; in the experiment on MOLT-4 leukemia, 118%; in the experiment with RPMI-8226 leukemia, 98%; with OVCAR-5 ovarian, 107%; with OVCAR-4 ovarian, 104%. The growth with SK-OV-3 ovarian was 112%; in the experiment with OVCAR-3 ovarian, 119%; with HS 578T breast, 87.6%; with NCI/ADR-RES ovarian, 100%.

Turning to `C=CCNc1nnc(C)s1`, the growth with EKVX NSCLC was 109%; in the experiment on SN12C renal, 95.6%; with UO-31 renal, 81.1%; in the experiment with TK-10 renal, 123%; in the experiment with ACHN renal, 96.7%; in the experiment on CAKI-1 renal it was 119%. Also, the growth is 123% in the experiment on A498 renal; 105% in the experiment on CCRF-CEM leukemia; 168% in the experiment with MOLT-4 leukemia; 101% in the experiment on RPMI-8226 leukemia; 96% with OVCAR-5 ovarian; 113% in the experiment on OVCAR-4 ovarian. Besides, the growth is 115% with SK-OV-3 ovarian, 110% with OVCAR-3 ovarian, 101% in the experiment on HS 578T breast and 103% in the experiment on NCI/ADR-RES ovarian.

Take `CC1(C)Nc2cccc3c(N=Nc4ccc(N=Nc5ccccc5)c5ccccc45)ccc(c23)N1`: the growth in the experiment on EKVX NSCLC was 78%; in the experiment with SN12C renal, 94.6%; in the experiment on UO-31 renal it was 54.2%; with ACHN renal, 77.7%; in the experiment on CAKI-1 renal it was 88.1%; in the experiment with A498 renal, 103%. The growth is 107% in the experiment on CCRF-CEM leukemia; 115% in the experiment with MOLT-4 leukemia; 107% in the experiment with SR leukemia; 97% in the experiment with RPMI-8226 leukemia; 109% with OVCAR-8 ovarian; 94.9% with OVCAR-5 ovarian. Besides, the growth is 91.1% with OVCAR-4 ovarian, 52.1% in the experiment on IGROV1 ovarian, 104% in the experiment on HS 578T breast and 98.1% in the experiment on NCI/ADR-RES ovarian.

For the compound `COc1cc2nc3cc([N+](=O)[O-])ccc3c(Cl)c2cc1OC`, the growth was 83.3% in the experiment with EKVX NSCLC; 97.7% in the experiment on SN12C renal; 84.1% in the experiment on UO-31 renal; 95.2% in the experiment on TK-10 renal; 91.9% with ACHN renal; 101% in the experiment with CAKI-1 renal. Further, the growth was 7.26% (active) in the experiment with A498 renal; 107% in the experiment on MOLT-4 leukemia; 91.7% in the experiment on SR leukemia; 88.2% in the experiment with OVCAR-8 ovarian; 86.3% with OVCAR-5 ovarian; 106% with SK-OV-3 ovarian. Further, the growth with IGROV1 ovarian is 89.7%; in the experiment with OVCAR-3 ovarian, 123%; with HS 578T breast it was 112%; with NCI/ADR-RES ovarian, 103%.

For the compound `OCc1cccc2ccccc12`, the growth in the experiment on EKVX NSCLC was 119%; in the experiment on SN12C renal it was 108%; in the experiment on UO-31 renal, 95.5%; in the experiment with TK-10 renal, 100%; in the experiment with ACHN renal, 98.6%; in the experiment on CAKI-1 renal, 110%. Also, the growth with A498 renal is 109%; with MOLT-4 leukemia it was 97.5%; in the experiment with SR leukemia, 104%; in the experiment with OVCAR-8 ovarian, 111%; in the experiment on OVCAR-5 ovarian it was 111%; in the experiment with OVCAR-4 ovarian it was 109%. For the same compound, the growth in the experiment with SK-OV-3 ovarian is 110%; with IGROV1 ovarian, 120%; in the experiment with OVCAR-3 ovarian it was 105%; in the experiment on NCI/ADR-RES ovarian it was 105%.

(Values after PubChem BioAssay (NCI).)
